Hits are enriched below; roughly 0.92% of the tested compounds scored in any of these assays.
BLM inh: blocks DNA unwinding by human BLM helicase. P54132. recombinant BLM DNA unwinding, fluorescence dequenching. Potency, µM (highest dose often 56.1 µM), for inactives: at the top dose activity change, negative = inhibition, hits mostly inhibitors. hit rate 0.2% among 350,000. AID 2528;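 note: plate controls were vehicle for no effect and no enzyme for full effect; nearly all actives have a fitted effect of over 35% in size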
RECQ1 inh-1: RECQ1 (human) helicase inhibition; P46063; RECQ1 DNA unwinding, red fluorescence kinetic read; Potency, µM (top dose mostly 57.3 µM), for the others: at the top dose activity, negative = inhibition, most hits filed as inhibitors; hit rate 0.54% among 240,000; AID 2549;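 note: plate controls were vehicle for no effect and no enzyme for full effect; nearly all actives have a fitted effect of over 30% in size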
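RECQ1T1 50 nM; forked duplex (20 bp + 30-nt ss tails) 200 nM, ATP 2 mM final; pH 8.0, 2 mM MgCl2, 2.5 ug/ml poly(dI-dC); 15 min compound preincubation; discontinuous kinetic read over 2 h at RT.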
L3MBTL1 block: blocks human L3MBTL1. AlphaScreen L3MBTL1–H3K9me1 peptide binding. AID 485360. Potency, µM (series often up to 57.1 µM), without a hit: at the highest dose activity, negative = inhibition, usual class: inhibitors. Q9Y468. hit rate 0.66% among 230,000; note: nearly all actives have a fitted effect of over 60% in size
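AlphaScreen proximity signal between nickel-chelate acceptor and streptavidin donor beads (final 10 ug/mL) reports binding of 50 nM L3MBTL1 to 75 nM biotin-H3 K9me1 peptide; complex incubated with compounds 30 min at room temperature; cefsulodin titration as control.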
WRN helicase inh: WRN helicase (human) inhibition; hit rate 0.46% among 360,000; Q14191; WRN helicase unwinding, fluorescent forked duplex, kinetic; AID 651768; Potency, µM (top dose mostly 114 µM), without a hit: top-dose activity change, negative = inhibition, most hits filed as inhibitors; note: nearly all actives have a fitted effect of over 55% in size
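Kinetic fluorescence helicase assay: unwinding of a quenched forked DNA duplex (100 nM final) with 2 mM ATP final raises red fluorescence (525/598 nm). Compounds sat 15 min at room temperature with 20 nM WRN beforehand.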
APE1 inh-1: inhibitors of human APE1 endonuclease; P27695; recombinant APE1, TAMRA/BHQ-2 abasic DNA cleavage fluorescence; Potency, µM (highest dose often 65.8 µM), inactives show at the highest dose activity change, negative = inhibition, usual class: inhibitors; hit rate 0.35% among 350,000; AID 2517;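 note: plate controls were vehicle for no effect and reference inhibitor for full effect; nearly all actives have a fitted effect of over 55% in size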
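Endonuclease cleavage of a quenched abasic-site DNA duplex (50 nM) by APE1 (0.75 nM) was tracked by TAMRA dequenching. Compounds were preincubated with enzyme 15 min at room temperature; data normalized to buffer-only and DMSO wells plus NSC13755 control.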
APE1 dye cs: DNA dye displacement counter-screen activity. shares compounds with APE1 inh-1. DNA fluorescent dye displacement counterscreen, fluorescence. Potency, µM (doses to about 28.5 µM), inactives show top-dose activity change, negative = inhibition, actives largely listed as inhibitors. hit rate 7% among 480;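 note: loss of thiazole orange fluorescence as the dye is displaced from duplex DNA; 0% = ThO with dsDNA and no compound and -100% = ThO without dsDNA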
EndoIV counter: counter-screen for APE1 inhibitors: inhibitors of E. coli endonuclease IV | shares compounds with APE1 inh-1 | E. coli Endo IV, fluorogenic AP-site DNA cleavage | Potency, µM (doses to about 27.1 µM), inactives show at the top dose activity change, negative = inhibition, actives largely listed as inhibitors | hit rate 4% among 560;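 note: plate controls were uninhibited enzyme wells for no effect and no enzyme buffer wells for full effect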
APE1 inh-2: APE1 (human) endonuclease inhibition, confirmation; shares compounds with APE1 inh-1; purified APE1, fluorogenic abasic-site DNA cleavage; Potency, µM (titrated, usually from 57.1 µM), inactives show at the highest dose activity change, negative = inhibition, actives largely listed as inhibitors; hit rate 44% among 750; AID 2572; note: nearly all actives have a fitted effect of over 30% in size
APE1 FP: compounds that displace a DNA probe from human APE1. shares compounds with APE1 inh-1. APE1 binding to TAMRA-labelled double-stranded DNA, fluorescence polarization displacement. Potency, µM (titrated, usually from 28.5 µM), for the others: top-dose activity, negative = inhibition, usual class: inhibitors. hit rate 7% among 480. AID 2573
RECQ1 conf: confirmation of human RECQ1 helicase inhibitors. hit rate 28% among 610. Potency, µM (highest dose often 229 µM), inactives show at the top dose activity change, negative = inhibition, most hits filed as inhibitors. AID 2708. RECQ1 helicase DNA unwinding, fluorescence. shares compounds with RECQ1 inh-1; note: nearly all actives have a fitted effect of over 45% in size
ADP FP counter: ADP displacement flagged in RECQ1 inhibitor counter-screen; shares compounds with RECQ1 inh-1; ADP fluorescence polarization displacement counterscreen; Potency, µM (doses to about 228 µM), inactives show top-dose activity change, negative = inhibition, most hits filed as inhibitors; hit rate 27% among 530; AID 2711; note: nearly all actives have a fitted effect of over 45% in size
RECQ1 inh-2: blocks human RECQ1 DNA unwinding | recombinant RECQ1 DNA unwinding, red fluorescence | hit rate 15% among 1,100 | Potency, µM (top dose mostly 119 µM), for inactives: at the highest dose activity, negative = inhibition, most hits filed as inhibitors | AID 504841 | shares compounds with RECQ1 inh-1; note: nearly all actives have a fitted effect of over 50% in size
* marks the source's active call; other numbers are inactive results; i = inactive; ? = inconclusive; / = no result given; ! = not confirmed by another sample; [ ] = dose if it differs, or a comment. Calls come from the whole dose curve; as a rule, active = well fitted curve in the direction sought with a large enough effect; inconclusive = small, poorly fitted or top-dose-only effect, or another doubt; inactive = no such curve, though single readings can be large; an effect the other way counts as inactive or inconclusive. Unless noted, % is set by controls: 0 for no effect and ±100 for the full control effect; potency is the fitted concentration of half-maximal effect.

SMILES	BLM inh	RECQ1 inh-1	L3MBTL1 block	WRN helicase inh	APE1 inh-1	APE1 dye cs	EndoIV counter	APE1 inh-2	APE1 FP	RECQ1 conf	ADP FP counter	others
C=C1c2c(Cl)ccc(O)c2C(O)=C2C(=O)[C@]3(O)C(O)=C(C(N)=O)C(=O)C(N(C)C)C3C(O)C12 (stereo partly specified)	0%	4µM*	/	/	?	?	21%[57.1 µM]	5%	?	-14%	?
COc1ccc(N=C2NC(=O)/C(=C\c3ccco3)S2)cc1	?	16µM*	/	?	7.9µM*	-12%	10%	13µM*	-5%	?	-13%[91.9 µM]	RECQ1 inh-2=?
COc1ccc(C(=O)Nc2ccc(NC(=O)c3ccccc3)cc2)cc1S(=O)(=O)N1CCOCC1	-5%	/	/	-1%	8%	/	/	/	/	/	/
O=C1/C(=C/c2ccco2)SC(=S)N1CC1CCCO1 (stereo unspecified)	-27%	22µM*	16µM*	?	10µM*	-7%	-3%	7.9µM*	-12%	/	/
Cc1cccc(N(C(=O)c2ccc(Cl)cc2)C2CS(=O)(=O)CC2OC(=O)c2ccc(Cl)cc2)c1 (stereo unspecified)	-7%	?	-3%	-13%	8%	/	/	/	/	/	/	RECQ1 inh-2=-11%
Cn1nc([N+](=O)[O-])nc1S(C)(=O)=O	-2%	-15%	-8%	-4%	?	-1%	0%	?	-2%	/	/
Cn1c(SCC(=O)N/N=C/C=C/c2ccco2)nc2ccccc21	1%	18µM*	22µM*	?	10µM*	?	-8%	?	0%	?	/
CC(=O)OCC1OC(c2ccc3c(c2)OCO3)C=CC1OC(C)=O (stereo unspecified)	-1%[12.4 µM]	i[11.5 µM]	/	/	17%[12.4 µM]	/	/	/	/	/	/
COc1ccccc1CN1C(=O)c2ccncc2C1=O	1%	-7%	4%	2%	-1%	/	/	/	/	/	/
COc1ccc(-c2nnc3ccc(SCC(=O)NCc4ccco4)nn23)cc1	1%	-28%	-2%	-20%	?	/	/	-10%	/	/	/
CNC[C@H](O)c1ccc(O)c(O)c1	-3%	18µM*!	?	/	7.9µM*!	-3%[57.1 µM]	31%[57.1 µM]	?	-5%[57.1 µM]	?	14µM*
CC(=O)NNC(=O)N1Cc2ccccc2Oc2ccc(Cl)cc21	-1%	-7%	/	-1%	2%	/	-9%[57.1 µM]	-38%	/	/	/
COc1ccc(/C=N/NC(=O)c2cc(O)c(O)c(O)c2)cc1Cn1cc([N+](=O)[O-])cn1	?	1.8µM*	/	8.9µM*	1.6µM*	?	96%	1.3µM*	-10%	?	-10%[91.9 µM]
CCOC(=O)c1cc2c(=O)n3ccccc3nc2n(Cc2ccco2)c1=NC(=O)c1ccccc1OC	-24%	-21%	6%	?	?	/	/	-35%	/	/	/
O=c1nc2s/c(=C\c3ccco3)c(=O)n2nc1Cc1ccc(F)cc1	-16%	22µM*	/	50µM*	7.9µM*	?	13%	7.1µM*	?	56µM*	?	RECQ1 inh-2=?
O=c1cc(O)cc(/C=C/c2ccc(O)c(O)c2)o1	/	0.79µM*	/	/	0.71µM*	/	3%[57.1 µM]	-18%	/	11%	?
Cc1ccnc(NS(=O)(=O)c2ccc(NC(=O)C3C4C=CC(C4)C3C(=O)O)cc2)n1 (stereo unspecified)	-7%	-5%	-5%	1%	?	/	/	-2%	/	/	/
COc1ccccc1Nc1nc(-c2c(C)nc3ncccn23)cs1	-3%	?	-13%	-24%	1%	/	/	/	/	/	/	RECQ1 inh-2=?
N#Cc1c(NC(=O)COC(=O)c2nccnc2N)sc2c1CCCC2	/	/	-16%	-6%	27%	/	/	/	/	/	/
CCCN1C(=O)/C(=C/c2ccc(C)o2)SC1=Nc1ccc(OC)cc1	-6%	?	-15%	-12%	-6%	/	/	/	/	/	/	RECQ1 inh-2=-26%
N=C1/C(=C\c2ccc(SCc3ccco3)o2)C(=O)N=C2SC=NN12	-6%	8.9µM*	-29%	56µM*	3.2µM*	15%	10%	?	4%	/	/	RECQ1 inh-2=?

Screening results as filed in PubChem BioAssay.
